Results from PubChem BioAssay AID1445 (SRMLSC, 2008).
About 910 (0.41%) of roughly 220,000 compounds were called active. Only a selection was taken, and actives are over-represented in it overall. Measured potencies and affinities stand elsewhere. Values without a mark were called inactive.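 How the source made its calls: active means primary inhibition above the hit cutoff, then over 50% inhibition at one or more dose response concentrations (cut at about 23% in these data, passing the limit was not always enough); inconclusive means conflicting primary data, or primary hits not chosen for dose response; inactive means low primary inhibition, or under 50% at every dose.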

Each compound was assayed against Aminopeptidase N (Plasmodium falciparum (isolate 3D7)) (UniProt O96935) (assay: P. falciparum M1AAP inhibitors, biochemical, fluorogenic H-Leu-NHMec substrate, 1536-well (AID 1445;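 further: plate controls were DMSO full reaction for no effect and no enzyme background for full effect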)). Conditions: recombinant M1AAP, H-Leu-NHMec fluorogenic kinetic assay; at 30 µM, stronger effect = higher value unless noted.
Aminopeptidase N (Plasmodium falciparum (isolate 3D7)), sequence (O96935 whole entry, looked up): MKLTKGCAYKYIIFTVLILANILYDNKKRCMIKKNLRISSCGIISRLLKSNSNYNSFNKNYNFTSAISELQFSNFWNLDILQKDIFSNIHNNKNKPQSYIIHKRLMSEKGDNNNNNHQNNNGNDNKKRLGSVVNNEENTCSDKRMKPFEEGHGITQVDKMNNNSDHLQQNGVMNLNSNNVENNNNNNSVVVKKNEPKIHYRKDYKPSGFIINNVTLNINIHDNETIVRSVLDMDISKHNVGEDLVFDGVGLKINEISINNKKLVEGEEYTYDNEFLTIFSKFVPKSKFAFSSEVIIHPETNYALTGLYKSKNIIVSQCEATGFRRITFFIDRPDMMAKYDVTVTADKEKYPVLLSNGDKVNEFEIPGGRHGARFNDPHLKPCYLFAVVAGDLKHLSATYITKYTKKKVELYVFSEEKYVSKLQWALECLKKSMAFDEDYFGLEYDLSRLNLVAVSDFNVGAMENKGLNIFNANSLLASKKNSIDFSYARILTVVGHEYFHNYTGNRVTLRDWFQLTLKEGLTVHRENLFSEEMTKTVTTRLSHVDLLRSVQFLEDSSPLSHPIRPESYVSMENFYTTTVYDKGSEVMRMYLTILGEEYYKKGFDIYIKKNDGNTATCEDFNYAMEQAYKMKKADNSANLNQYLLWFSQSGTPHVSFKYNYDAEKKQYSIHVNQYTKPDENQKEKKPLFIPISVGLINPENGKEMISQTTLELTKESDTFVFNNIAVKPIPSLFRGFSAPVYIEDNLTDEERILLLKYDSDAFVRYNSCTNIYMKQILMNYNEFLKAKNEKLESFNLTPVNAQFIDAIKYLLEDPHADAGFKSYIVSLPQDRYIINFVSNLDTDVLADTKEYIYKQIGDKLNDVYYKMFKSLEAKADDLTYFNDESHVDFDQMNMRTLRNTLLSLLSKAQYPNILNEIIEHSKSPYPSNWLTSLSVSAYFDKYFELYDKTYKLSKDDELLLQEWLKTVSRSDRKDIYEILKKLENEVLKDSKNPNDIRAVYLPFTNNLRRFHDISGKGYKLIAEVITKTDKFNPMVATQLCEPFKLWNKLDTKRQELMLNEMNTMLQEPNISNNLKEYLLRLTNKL

Question: With `C/C(=N\NC(=O)c1ccccc1)c1cccc(Br)c1` as the compound, how does the inhibition read?
Answer: 4.52%

Question: `O=C(NCc1ccco1)c1cccc(F)c1` was tested. Which inhibition did it give?
Answer: 4.04%

Question: For `CC(C)(C)N1C(=O)c2ccccc2NC(=O)N1Cc1ccc(Br)cc1`, which inhibition is on record?
Answer: 2.07%

Question: With `COc1ccc(C(=O)Nc2cccc(OC)c2)cc1` as the compound, how does the inhibition read?
Answer: 1.64%

Question: How did the inhibition turn out when `Cc1nc(NC2=NCN(CCCN3CCOCC3)CN2)nc2c(C)cccc12` was run?
Answer: 29.4% (active)

Question: For `CC(C)c1ccc(-c2csc(NC(=O)c3cccs3)c2C(=O)O)cc1`, which inhibition is on record?
Answer: 8.46%

Question: `COc1ccc(CNC(=O)CCCN2C(=O)c3ccccc3C2=O)cc1` was tested. Which inhibition did it give?
Answer: 1.01%

Question: `CC(C)C(=O)N1CCC(CN=Cc2c(O)n(C3CCCCC3)c(=O)n(C3CCCCC3)c2=O)CC1` was tested. Which inhibition did it give?
Answer: 27% (active)

Question: For `COc1cccc(NC(=O)Cc2nnc(SCCOc3ccccc3)n2C)c1`, which inhibition is on record?
Answer: 8.03%

Question: How did the inhibition turn out when `O=C(N/N=C/c1ccc(-c2ccc([N+](=O)[O-])cc2)o1)C(O)c1ccccc1` (centres undefined) was run?
Answer: 18.2%

Question: How did the inhibition turn out when `CC(CN1CCCC1)C(=O)NN` (centres undefined) was run?
Answer: -2.99%

Question: Which inhibition does the source give for `CCOc1ccc(CCNC(=O)COC(=O)c2cc(OC)cc(OC)c2)cc1OCC` here?
Answer: 6.82%

Question: For `CCOC(=O)c1c(C)c2c(n1C)CCC/C2=N\O`, which inhibition is on record?
Answer: 5.95%

Question: Which inhibition does the source give for `CC(=O)NC(Cc1c[nH]c2ccccc12)C(=O)N/N=C/c1ccccc1` (centres undefined) here?
Answer: 2.78%

Question: With `CCCCc1nc(NCCN)c(C#N)c2c1CSC(C)(C)C2` as the compound, how does the inhibition read?
Answer: 2.56%

Question: How did the inhibition turn out when `Cc1cnc(C(=O)Nc2ccccc2F)cn1` was run?
Answer: 0.48%

Question: Which inhibition does the source give for `CSc1cccc(-n2cc(-c3ccc4c(c3)OCO4)[nH]c2=O)c1` here?
Answer: 25.8% (active)

Question: `CCO/N=C(/C)c1c(O)cc(C(C)(C)C)n(-c2ccccc2)c1=O` was tested. Which inhibition did it give?
Answer: 1.22%

Question: How did the inhibition turn out when `Cc1cc(C)n(-c2ccc(C(=O)OCC(=O)Nc3ccc(S(=O)(=O)N4CCOCC4)cc3)cc2)n1` was run?
Answer: -7.49%

Question: With `CC(=O)Nc1ccc(Nc2cc(-c3ccccc3)nc3ncnn23)cc1` as the compound, how does the inhibition read?
Answer: 1.24%

Question: With `CC(C)COc1ccc(/C=C2/Sc3ccccc3C2=O)cc1` as the compound, how does the inhibition read?
Answer: -0.23%

Question: With `COC(=O)c1c(C)oc(C)c1S(=O)(=O)N1CCCCC1` as the compound, how does the inhibition read?
Answer: 0.96%

Question: With `CC(=O)N1CCN(c2ccc(NC(=O)c3ccc(Br)o3)cc2Cl)CC1` as the compound, how does the inhibition read?
Answer: 4.42%

Question: For `Cc1nc(S/C(=C/c2ccc(-c3cccc(Cl)c3)o2)C(=O)O)n[nH]1`, which inhibition is on record?
Answer: -8.13%

Question: `CC/C(C)=C1\SC(N2CCN(c3cccc(C(F)(F)F)c3)CC2)=NC1=O` was tested. Which inhibition did it give?
Answer: -4.38%

Question: Which inhibition does the source give for `CCOc1ccc(-n2c(=O)[nH]cc(C(=O)N3CCc4ccccc43)c2=O)cc1` here?
Answer: 1.21%

Question: For `Cc1ccc(Nc2cc(-n3nc(C)cc3C)ncn2)c(C)c1`, which inhibition is on record?
Answer: -27.3%

Question: `CCOC(=O)c1[nH]c2c(c1C)C(=O)CC(c1ccco1)C2` (centres undefined) was tested. Which inhibition did it give?
Answer: 15.3%

Question: With `CCS(=O)(=O)N1CCC(C(=O)NCc2cccc(OC)c2)CC1` as the compound, how does the inhibition read?
Answer: -2.58%

Question: For `O=C(CN1CCN(C(=O)c2cccc(F)c2)CC1)NC1CCCCC1`, which inhibition is on record?
Answer: -4.11%

Question: For `Cc1cccc2cc(COC(=O)C(C)(C)C)c(=O)[nH]c12`, which inhibition is on record?
Answer: 4.55%

Question: How did the inhibition turn out when `O=[N+]([O-])c1ccc(O)c(NC(=S)Nc2ccccc2)c1` was run?
Answer: -0.91%

Question: With `CCOc1ccccc1CN1CCN(Cc2[nH]c3ccccc3c2C)CC1CCO` (centres undefined) as the compound, how does the inhibition read?
Answer: -0.18%

Question: How did the inhibition turn out when `O=C(N=Nc1c(O)[nH]c2ccccc12)c1cccc(S(=O)(=O)Nc2ccccc2Cl)c1` was run?
Answer: 13.3%

Question: `CCC(=O)Oc1oc(-c2ccccc2)nc1C=Nc1ccccc1OC` was tested. Which inhibition did it give?
Answer: 24.3% (active)

Question: With `COc1cc(/C=C/C(=O)O)ccc1OS(=O)(=O)c1ccc(C)cc1` as the compound, how does the inhibition read?
Answer: 0.48%

Question: With `CCOc1ccc(/C=C2\SC(=S)N(Nc3ccccc3)C2=O)cc1OC` as the compound, how does the inhibition read?
Answer: 1.22%

Question: How did the inhibition turn out when `CCN(CC(N)=O)S(=O)(=O)c1ccc(F)cc1` was run?
Answer: 2.95%

Question: For `COC(=O)c1cc2sccc2n1CC(=O)N(C)c1ccccc1`, which inhibition is on record?
Answer: 4.58%

Question: With `O=C(NCCCn1ccnc1)/C(=C\c1cccs1)NC(=O)c1ccco1` as the compound, how does the inhibition read?
Answer: 2.24%

Question: `CCOC(=O)CSCC(=O)Nc1nnc(-c2cccc([N+](=O)[O-])c2)s1` was tested. Which inhibition did it give?
Answer: 2.17%

Question: Which inhibition does the source give for `CC(C)CC(N=Cc1c(O)c2ccccc2oc1=O)C(=O)O` (centres undefined) here?
Answer: 16.5%

Question: How did the inhibition turn out when `Cc1ccc(S(=O)(=O)NC(=O)c2ccc(Br)o2)cc1` was run?
Answer: 0.41%

Question: Which inhibition does the source give for `O=C(O)COc1ccccc1C(Nc1ccccn1)c1cc(Cl)c2cccnc2c1O` (centres undefined) here?
Answer: 23.1%

Question: With `CCOC(=O)N1CCN(C(=O)C(=O)NNC(=O)COc2ccc(Cl)c(C)c2)CC1` as the compound, how does the inhibition read?
Answer: 3.22%

Question: For `COc1ccc(/C=C2\CCCC3C2=NN(C(=O)COC(=O)CNC(=O)c2ccccc2)C3c2ccc(OC)cc2)cc1` (centres undefined), which inhibition is on record?
Answer: 2.31%

Question: Which inhibition does the source give for `COc1cc2c(cc1OC)CN(C(=O)CSc1n[nH]c(N)n1)CC2` here?
Answer: 0.58%

Question: With `Cc1ccc(Nc2cc(-n3nc(C)cc3C)ncn2)cc1` as the compound, how does the inhibition read?
Answer: 26.7% (active)

Question: Which inhibition does the source give for `CC1=CC(c2ccc(Cl)cc2)n2nc(N3C(=O)CCC3=O)nc2N1` (centres undefined) here?
Answer: 14.2%

Question: How did the inhibition turn out when `N#Cc1c(N)sc2c1CCCCCC2` was run?
Answer: 7.78%

Question: With `Cc1ccc(NC(=O)Nc2ccc(F)cc2F)c(OC(F)F)c1` as the compound, how does the inhibition read?
Answer: -3.74%

Question: For `O=[N+]([O-])c1ccc(-c2ccc(/C=N/c3c(-c4ccco4)nc4ccccn34)o2)cc1`, which inhibition is on record?
Answer: 27.6% (active)

Question: How did the inhibition turn out when `CCSc1nc(-c2ccccc2)c(C#N)c(=O)[nH]1` was run?
Answer: -8.26%

Question: How did the inhibition turn out when `Cc1ccc(-c2cc(C(=O)O)n[nH]2)o1` was run?
Answer: 5.31%

Question: For `COc1ccc(C2NC(=S)NC(C)=C2C(=O)N2CCOCC2)cc1` (centres undefined), which inhibition is on record?
Answer: 0.92%

Question: For `Cc1cccc(N(CC(=O)NC2CCCC2)C(=O)CS(=O)CC(=O)Nc2ccc3c(c2)OCO3)c1` (centres undefined), which inhibition is on record?
Answer: 1.66%

Question: Which inhibition does the source give for `CC(=O)Nc1ccc(NC(=O)Cn2nc([N+](=O)[O-])c(Br)c2C)cc1` here?
Answer: -1.26%

Question: With `O=C(C=C1CCN(c2ncc(C(F)(F)F)cc2Cl)CC1)NNC(=O)Nc1ccc(Cl)cc1` as the compound, how does the inhibition read?
Answer: 1.48%

Question: How did the inhibition turn out when `COc1cc(/C=N/n2cnnc2)ccc1OS(=O)(=O)c1ccccc1[N+](=O)[O-]` was run?
Answer: -1.85%

Question: Which inhibition does the source give for `O=C(Nn1c(C2CCCCC2)nc2ccccc2c1=O)c1ccc([N+](=O)[O-])cc1` here?
Answer: 2.98%

Question: For `COc1ccccc1-n1c(C)cc(/C=C2/C(=N)N3C(=NC2=O)SN=C3S(C)(=O)=O)c1C`, which inhibition is on record?
Answer: 17.9%

Question: `Cc1ccc(SCc2[nH]nc3c2C2(C(=O)N(C)c4ccccc42)C(C#N)=C(N)O3)cc1` (centres undefined) was tested. Which inhibition did it give?
Answer: 5.03%

Question: `CC1CCCCN1C(=O)c1cc(-c2ccc(Cl)c(Cl)c2)on1` (centres undefined) was tested. Which inhibition did it give?
Answer: -16.2%

Question: For `COc1cccc(/C=C2\SC(=S)N(C(C(=O)O)c3ccccc3)C2=O)c1OC` (centres undefined), which inhibition is on record?
Answer: 18.2%

Question: `Cc1ccc(N2C(=O)c3ccccc3C2=O)cc1C` was tested. Which inhibition did it give?
Answer: 2.18%

Question: Which inhibition does the source give for `CCc1nc2sc3c(c2c(=O)n1N)CC(C)(C)OC3` here?
Answer: -0.3%

Question: With `OCCNCCOc1ccccc1F` as the compound, how does the inhibition read?
Answer: 7.92%

Question: For `COc1cc(/C=C2\SC(c3ccc(C)cc3)=NC2=O)cc(OC)c1O`, which inhibition is on record?
Answer: 19.7%

Question: Which inhibition does the source give for `COc1ccc(N2CCN(c3ccc(N4C(=O)CC(C)C4=O)cc3[N+](=O)[O-])CC2)cc1` (centres undefined) here?
Answer: -8.33%

Question: With `CCN1CCCC1CNC(=O)C(=O)Nc1ccccc1` (centres undefined) as the compound, how does the inhibition read?
Answer: 4.81%

Question: For `N#C/C(=C/c1ccc(F)cc1)S(=O)(=O)c1ccccc1`, which inhibition is on record?
Answer: -4.5%

Question: `CN(C)c1nc(-c2ccc([N+](=O)[O-])cc2)cs1` was tested. Which inhibition did it give?
Answer: 4.18%

Question: Which inhibition does the source give for `COc1cc(/C=C/C(=O)O)cc(S(=O)(=O)Nc2ccc3c(c2)OCO3)c1OC` here?
Answer: 10.2%

Question: How did the inhibition turn out when `O=C(COc1ncnc2c(Cl)cc(Cl)cc12)N1CCN(S(=O)(=O)c2ccccc2)CC1` was run?
Answer: 5.95%

Question: With `COc1cc(NC(=S)NC(=O)C(C)C)ccc1NC(=O)c1cc2ccccc2o1` as the compound, how does the inhibition read?
Answer: 10.7%

Question: With `O=[N+]([O-])c1ccc2c(c1)oc1ccccc12` as the compound, how does the inhibition read?
Answer: -3.55%

Question: How did the inhibition turn out when `Cc1nc(-c2cccc(NS(=O)(=O)c3ccc4ccccc4c3)c2)cs1` was run?
Answer: 11.2%

Question: With `COc1ccc2c(c1)C=C(CN1CCN(C(C)C)C(CCO)C1)CO2` (centres undefined) as the compound, how does the inhibition read?
Answer: -13.9%

Question: `COc1cccc(Cn2cnc3c(NS(=O)(=O)c4ccc(Cl)cc4)c(C)c(C)cc32)c1` was tested. Which inhibition did it give?
Answer: 7.11%

Question: How did the inhibition turn out when `O=C(/C=C/c1cccc(Br)c1)N1CCN(c2ccccn2)CC1` was run?
Answer: 12.4%

Question: Which inhibition does the source give for `Cc1ccc(NC(=O)CN(C)CC(=O)Nc2ccccc2Oc2ccccc2)cc1` here?
Answer: -4.16%

Question: For `Cc1ccc2c(c1)-c1c(cnn1CC(=O)N(Cc1ccco1)C1CCCCC1)CO2`, which inhibition is on record?
Answer: 4.81%

Question: For `Cc1ccccc1NC(=O)CSc1nnc(-c2ccoc2C)n1CCc1ccccc1`, which inhibition is on record?
Answer: 8.39%

Question: Which inhibition does the source give for `COc1cc(-c2cc(=O)c3c(O)cc(O)cc3o2)ccc1O` here?
Answer: 12.4%

Question: With `COc1ccc(S(=O)(=O)N2CCC(C(=O)NCc3ccccn3)CC2)cc1OC` as the compound, how does the inhibition read?
Answer: 2.6%

Question: `O=C(CSc1nnc(-c2ccc(Cl)cc2)n1Cc1ccco1)Nc1ccc2c(c1)OCCO2` was tested. Which inhibition did it give?
Answer: 6.61%

Question: With `O=C(Nc1ccc(-n2nncc2-c2ccco2)cc1)c1cccc(F)c1` as the compound, how does the inhibition read?
Answer: 1.93%

Question: `COc1cc(/C=N/N2C(=O)CSC2=S)ccc1O` was tested. Which inhibition did it give?
Answer: 20.3%

Question: With `CCOC(=O)c1[nH]cnc1C(=O)Nc1ccccc1` as the compound, how does the inhibition read?
Answer: 19.7%

Question: For `Cc1ccc(C(=O)Oc2cc(N)n(S(=O)(=O)c3ccc(C)cc3)n2)cc1`, which inhibition is on record?
Answer: -3.58%

Question: Which inhibition does the source give for `CCn1ccnc1CN(C)Cc1nc(-c2cccc(Cl)c2)no1` here?
Answer: -7.75%

Question: Which inhibition does the source give for `CCCNC(=O)c1ccc2c(=O)n3c(-c4ccc(C)cc4)csc3nc2c1` here?
Answer: 10%

Question: With `CC(C)Nc1nc(NNc2nc(Cl)nc(NC(C)(C)C)n2)nc(NC(C)C)n1` as the compound, how does the inhibition read?
Answer: -3.65%

Question: With `Nc1nonc1C(=O)N/N=C/c1ccc(Br)o1` as the compound, how does the inhibition read?
Answer: 15.9%
